Hits are enriched below; roughly 3.4% of the tested compounds scored in any of these assays.
TEAD-YAP block = TEAD-YAP interaction inhibition. HEK-TIYL cells, TEAD-Gal4/YAP UAS-luciferase luminescence. inhibition, % at 9.12 µM. 640,000 tested, 1.4% active; in the data active means inhibition above about 32%;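 further: 0% = median of test compound wells and 100% = reference inhibitor wells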
MITF primary = human MITF inhibition, primary screen; inhibition, % at 2.6 µM; 650,000 tested, 0.91% active; AID 1259374; AlphaScreen MITF homodimerization, bead proximity signal; O75030; in the data active means inhibition above about 50%;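 further: 0% = vehicle wells with protein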
GPR151 ag = human GPR151 activation; activation, % at 11.2 µM; 650,000 tested, 1% active; Q8TDV0; AID 1508602; PathHunter beta-arrestin GPR151 cells, luminescence; in the data active means activation above about 4.9%;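 further: 0% = median of compound wells and 100% = cells with positive control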
Target sequence (Q8TDV0 whole entry, looked up): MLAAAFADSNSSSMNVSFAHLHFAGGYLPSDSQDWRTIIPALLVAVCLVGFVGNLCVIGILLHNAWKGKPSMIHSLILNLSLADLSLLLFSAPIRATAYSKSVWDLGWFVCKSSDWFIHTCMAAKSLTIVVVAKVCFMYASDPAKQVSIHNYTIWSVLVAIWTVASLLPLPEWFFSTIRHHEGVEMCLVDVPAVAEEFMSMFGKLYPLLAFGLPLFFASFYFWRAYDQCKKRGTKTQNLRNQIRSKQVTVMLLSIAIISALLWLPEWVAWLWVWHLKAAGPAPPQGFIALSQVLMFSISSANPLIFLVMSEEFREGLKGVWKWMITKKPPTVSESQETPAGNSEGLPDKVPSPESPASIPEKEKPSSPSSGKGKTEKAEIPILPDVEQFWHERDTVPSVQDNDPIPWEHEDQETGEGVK
FBW7 activator = human FBW7 E3 ligase activation, primary screen; 650,000 tested, 0.13% active; AlphaScreen FBW7–phospho-cyclin E peptide binding, activator screen; normalized activity (activation), % at 26.1 µM; Q969H0; in the data active means normalized activity above about 1.9%;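 further: purified mutant Fbw7 with reduced substrate affinity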
* = called active by the depositor; ! = a repeat was not active.

SMILES	TEAD-YAP block	MITF primary	GPR151 ag	FBW7 activator
Cc1ccc(-n2c(SCC(=O)NCc3ccccc3)nc3c(sc(=S)n3-c3ccccc3C)c2=O)cc1	-3	1	1	0
O=C(Nc1ccc2nc(NC(=O)C3CCCCC3)sc2c1)C1CCCCC1	40*	5	2	0
O=C(NCC1COc2ccccc2O1)c1cnc(N2CCN(c3ccccn3)CC2)c2ccccc12 (centres undefined)	41*	-6	0	0
CCN(C(C)=O)C1=C(N2CCCC2)C(=O)c2ccccc2C1=O	84*	11	-2	0
COc1ccc(OC)c(C(=O)c2oc3ccc(Br)cc3c2N)c1	49*	12	-1	0
Fc1ccc(CNc2ncnc3ccccc23)cc1	55*	-4	1	0
CCNc1nc(NCc2cccnc2)c2[nH]cnc2n1	-4	18	-1	0
O=C(CCCn1c(SCc2cc(=O)n3ccccc3n2)nc2ccccc2c1=O)NCc1cccc(Cl)c1	-1	-7	1	0
O=C(O)c1cccc(Nc2nc(-c3ccc(O)c(O)c3)cs2)c1	15	80*	0	0
COc1ccc(/C=C2\C=C(c3ccccc3)N(c3ccccc3Br)C2=O)cc1	24	10	-1	0
COCCCNc1nc2nonc2nc1N(C)Cc1ccccn1	-6	-9	0	0
CCN(CC)S(=O)(=O)c1cccc(C(=O)Nc2cccc(NC(=O)c3cccc(S(=O)(=O)N(CC)CC)c3)n2)c1	12	2	0	0
CC(=NCc1ccc(F)cc1)c1c(C)[nH]n(-c2ccc(Br)cc2Br)c1=O	-4	0	0	0
Cc1cc(C)c2nc(SCC(=O)Nc3sccc3C(N)=O)cc(C)c2c1	45*	-4	1	0
CCOC(=O)C1CCN(c2nc3cc(Br)ccc3s2)CC1	-11	15	-6	0
O=C(O)CCc1ccc(-c2cnn3c(N4CCC(O)CC4)ccnc23)cc1	37*	7	-1	0
CCc1c(C)sc(NC(=O)Nc2ccccc2)c1C(N)=O	-52	-1	1	0
CCCCNCCOCCOc1c(C)cccc1Cl	11	46	4	0
Cc1ccc(CSc2ccc3nnc(CCNC(=O)c4ccccc4)n3n2)cc1	0	13	0	0
FC(F)(F)c1cccc(CNc2ccnc(Nc3ccc(N4CCOCC4)cc3)n2)c1	64*	25	-2	0
O=C(N[C@H]1C[C@H]2C(=O)N[C@@H](Cc3ccc(Cl)cc3)C(=O)N2C1)c1ccc(Cl)c(Cl)c1	5	9	-2	0
O=C(Cc1ccccc1)Nc1cc(Cl)ccc1Cl	-2	-3	1	0
O=C1ON=C(c2ccc(Cl)cc2)/C1=C\c1ccc2c(c1)OCO2	2	77*	0	0
CCc1ccc(/C(C)=N/N=C(N)N)cc1	35*	-6	0	0
Oc1ccc(/C=N/Nc2ncc(Br)cn2)c(O)c1	-37	65*	-3	-1
SMILES	TEAD-YAP block	MITF primary	GPR151 ag	FBW7 activator
CCN=C1S/C(=C/c2ccc(-c3ccc(Cl)cc3C(=O)O)o2)C(=O)N1CC	-1	-1	0	0
Cc1ccc(C(NC(=O)c2ccccc2)c2ccc3cccnc3c2O)cc1 (centres undefined)	24	6	-1	0
C[C@@H]1CN(Cc2ccc3c(c2)CN(Cc2ccc(OCCO)cc2)CCO3)C[C@H](C)O1	6	7	-2	0
CC(C)c1ccc2oc(-c3ccc(Cl)c(NC(=O)Cc4ccccc4)c3)nc2c1	61*	-4	0	0
O=S(=O)(c1ccc(-c2csc(N/N=C/c3cccs3)n2)cc1)N1CCCC1	51*	7	-1	1
Cc1nnc(CNC(=O)c2cnn(-c3ccccc3)c2C)o1	3	6	1	0
Cc1ncn(-c2ccc(Nc3ncc4cccc(-c5ccn[nH]5)c4n3)cc2)n1	33*	9	0	1
O=[N+]([O-])c1ccc(N2CCCC2)cc1N1CCc2ccccc2C1	73*	-12	0	0
O=C(NCCCn1ccnc1)C1CC12CCN(C(=O)C1(c3ccccc3)CCCCC1)CC2 (centres undefined)	38*	11	1	0
COc1ccc(NC(=O)CSc2ccc3nnc(-c4cccc(F)c4)n3n2)c(OC)c1	2	11	0	0
CCN(C=O)c1c(C(C)(C)C)cc(C(C)(C)C)cc1C(C)(C)C	-3	-18	-1	0
CC(C)C(CO)Nc1nccn2c(-c3ccc(C(=O)NC4CC4)cc3)cnc12 (centres undefined)	51*	-12	-1	0
COc1cccc(C2C(C#N)=C(N)Oc3c2ccc2ccccc32)c1 (centres undefined)	58*	-26	0	0
COc1cncc(-c2cnc3c(Nc4cc(OC)c(OC)c(OC)c4)nccn23)c1	57*	28	1	0
CC(=O)CC(=O)Nc1cc([N+](=O)[O-])ccc1C	-6	6	0	0
CN1CCN(CC(=O)N/N=C\c2ccccc2O)CC1	6	-1	0	0
CCOc1cccc(/C=C2\NC(=S)N(C)C2=O)c1O	-33	-13	-2	2.4*
c1cc(-n2cnc3c(NC4CC4)nc(N4CCC(N5CCOCC5)CC4)nc32)cs1	46*	10	-1	0
CCOc1cccc2c1OC1(C)CC2NC(=O)N1c1cccc(F)c1 (centres undefined)	11	-5	3	4.4*
COc1cc(/C=C2\NC(=S)NC2=O)cc(OC)c1O	-3	8	0	0
COc1ccc(C(=O)Nc2cccc3ccccc23)cc1OC	-3	1	1	0
N=C(N)c1ccc(OCCCCCOc2ccc(C(=N)N)cc2)cc1	44*!	-20	2	0
CCc1ccc(NC(=O)CN2CCC(c3nc4ccccc4[nH]3)CC2)cc1	4	15	0	1
COc1cc(SC)ccc1C(=O)Nc1nc2ccc(S(C)(=O)=O)cc2s1	46*	5	-1	0
COC(=O)C1=C(C)N(Cc2ccco2)C(=O)/C1=C\c1cc(C)n(-c2ccccc2F)c1C	-10	72*	0	0
SMILES	TEAD-YAP block	MITF primary	GPR151 ag	FBW7 activator
CC(C(=O)Nc1ccccn1)N1Cc2ccccc2C1=O (centres undefined)	48*	-5	0	0
CC(C)c1ccc(OCc2cccc(C(=O)NCCN(C)C)c2)cc1	86*	-3	2	0
COc1cc(C(=O)Nc2cccc([N+](=O)[O-])c2)cc(OC)c1OC	-1	11	1	0
CN(C)c1ccc(-c2nc3ccccc3[nH]2)cc1	96*	21	-10	0
CCCc1nc2c(=O)n(C)c(=O)nc-2n(C)n1	99*	-4	-4	0
O=C1CC2CC(N1)C1CCCC21 (centres undefined)	9	-3	1	0
Cc1onc(-c2ccccc2)c1C(=O)Nc1sc2c(c1C#N)CCCC2	32*	-20	-1	0

High-throughput results deposited in PubChem by The Scripps Research Institute Molecular Screening Center.
